FBPA Giardia inh: qHTS Assay for Inhibitors of Fructose-1,6-bisphosphate Aldolase from Giardia Lamblia; purified Giardia FBPA; 290,000 compounds, 0.71% hits; A8B2U2; Potency, µM (doses to about 59.6 µM), most hits filed as inhibitors; also: nearly all actives have a fitted effect of over 55% in size
Target sequence (A8B2U2 whole entry, looked up): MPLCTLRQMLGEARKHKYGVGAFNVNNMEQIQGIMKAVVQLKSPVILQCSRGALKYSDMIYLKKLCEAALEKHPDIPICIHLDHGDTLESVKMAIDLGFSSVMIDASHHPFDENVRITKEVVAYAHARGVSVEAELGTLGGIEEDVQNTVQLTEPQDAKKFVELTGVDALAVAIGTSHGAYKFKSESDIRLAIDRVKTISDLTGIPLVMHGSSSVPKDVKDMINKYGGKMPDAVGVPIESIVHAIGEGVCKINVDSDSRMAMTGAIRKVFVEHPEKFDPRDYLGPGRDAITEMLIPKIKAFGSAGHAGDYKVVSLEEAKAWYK
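Giardia FBPA (40 nM reagent) was preincubated 10 min at RT with compound (up to 57.5 uM final), then substrate plus GAPDH/TPI/NAD/arsenate coupling system with diaphorase/resazurin was added; resorufin fluorescence (525/598 nm) was read after 20 min.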
AmpC no deterg: qHTS Inhibitors of AmpC Beta-Lactamase (assay without detergent); P00811; AmpC nitrocefin hydrolysis, absorbance 480 nm, 0.0001% Triton; Potency, µM (doses to about 57.1 µM), most hits filed as inhibitors; 330,000 compounds, 0.52% hits; AID 485341, 2010; also: nearly all actives have a fitted effect of over 20% in size
Target sequence (P00811 whole entry, looked up): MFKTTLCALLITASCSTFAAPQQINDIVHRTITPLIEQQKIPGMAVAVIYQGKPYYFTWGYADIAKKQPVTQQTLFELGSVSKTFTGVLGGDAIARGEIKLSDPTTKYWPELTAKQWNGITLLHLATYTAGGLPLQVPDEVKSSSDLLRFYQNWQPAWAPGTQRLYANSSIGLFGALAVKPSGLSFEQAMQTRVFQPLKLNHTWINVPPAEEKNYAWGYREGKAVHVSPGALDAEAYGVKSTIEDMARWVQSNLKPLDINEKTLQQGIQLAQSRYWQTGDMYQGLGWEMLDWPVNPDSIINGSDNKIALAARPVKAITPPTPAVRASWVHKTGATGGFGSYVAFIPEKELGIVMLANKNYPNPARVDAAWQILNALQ
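20 mM phosphate pH 7.0 + 0.01% (detergent screen) or 0.0001% Triton X-100; 5.3 nM AmpC reagent; cpd preinc 15 min RT; nitrocefin (800 uM stock) to start; A480 q20 s × 4 min; Activity was normalised to no-enzyme and no-compound control wells.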
RE007 growth inh: qHTS Assay for Inhibitors of the HIV-1 protein Vpr | Potency, µM (doses to about 92.2 µM), usual class: inhibitors | 360,000 compounds, 0.21% hits | AID 651644, 2012 | S. pombe RE007 Vpr strain, BacTiter-Glo ATP luminescence, 24 h; active = well fitted falling curve with a large enough effect; inconclusive = small, poorly fitted or top-dose-only effect; inactive = no such curve, though single readings can be large or run the other way; also: nearly all actives have a fitted effect of over 50% in size
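Fission yeast strain RE007, carrying one chromosomally integrated HIV-1 vpr copy, was seeded at OD 0.01 in PMG+AL medium with 23 nL pinned compound. After 24 h at 30 °C and 99% humidity, viability was read by BacTiter-Glo luminescence.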
AmpC inh detg: qHTS Inhibitors of AmpC Beta-Lactamase (assay with detergent). AmpC hydrolysis of nitrocefin, absorbance 480 nm, 0.01% Triton. Potency, µM (doses to about 114 µM), usual class: inhibitors. P00811. AID 485294, 2010. 370,000 compounds, 0.041% hits; also: nearly all actives have a fitted effect of over 25% in size
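AmpC (5.3 nM in the dispensed reagent) in 20 mM phosphate pH 7.0 with 0.01% (detergent screen) or 0.0001% Triton X-100 was preincubated with compounds for 15 min at room temperature. Nitrocefin was then added from an 800 uM solution, and hydrolysis was followed at 480 nm.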
Sm TGR inh: qHTS Assay for the Inhibitors of Schistosoma Mansoni Peroxiredoxins; Potency, µM (top dose mostly 114 µM), actives largely listed as inhibitors; AID 485364, 2010; Schistosoma mansoni thioredoxin glutathione reductase (TGR), Q962Y6; purified TGR, DTNB reduction, TNB absorbance 405 nm; 360,000 compounds, 3% hits; also: nearly all actives have a fitted effect of over 60% in size
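Kinetic colorimetric format: TGR-catalysed, NADPH-driven DTNB reduction monitored via TNB absorbance. Enzyme dispensed at 20 nM; compound exposure 15 min at room temperature before reaction start.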
Numbers stand for hits; n = inactive; u = inconclusive; x = no result given; [ ] = dose if it differs, or a comment. Sampled rows, rich in hits. Any-hit rate of the full collection: about 3.4%. Unless noted, calls follow the shape of the dose curve; as a rule, active = well fitted curve in the direction sought with a large enough effect; inconclusive = small, poorly fitted or top-dose-only effect, or another doubt; inactive = no such curve, though single readings can be large; an effect the other way counts as inactive or inconclusive.

SMILES	FBPA Giardia inh	AmpC no deterg	RE007 growth inh	AmpC inh detg	Sm TGR inh
CC(=O)NC(c1ccco1)c1cc(Cl)c2ccc(N3CCCCC3)nc2c1O (centres undefined)	x	n	x	n	10µM
COCCn1c(SCC(=O)Nc2ccccc2C(F)(F)F)nc2ccccc2c1=O	n	n	n	n	n
S=C(Nc1ccc(Cl)cc1)Nc1cccc2cnccc12	1.6µM	n	n	n	n
O=C(Nc1c(C(=O)Nc2ccc(F)cc2)oc2ccccc12)c1cc2ccccc2o1	x	x	x	n	n
Cn1c(=O)c2c(nc(N3CCCC3)n2C)n(C)c1=O	n	n	n	n	n
C=CCOc1ccc2ccccc2c1/C=N/O	n	n	32µM	u	n
CC(C)(C)c1cc(CNC2CS(=O)(=O)C[C@@H]2O)cc(C(C)(C)C)c1O (some centres undefined)	n	n	n	n	1.58µM
CCCNC(=O)c1nnsc1S(=O)c1ccc(Cl)cc1 (centres undefined)	n	n	3.5µM	n	0.32µM
CCOC(=O)CSc1nnc(NCC(=O)OC(C)C)c(=O)[nH]1	n	n	n	n	13µM
O=C(NCCCn1ccnc1)Nc1ccc(Cl)cc1	x	n	n	n	n
O=C(CSc1ncccn1)NCc1ccc2c(c1)OCO2	n	n	n	u	n
Cc1ccc(CNS(=O)(=O)c2c(C)[nH]c(C)c2C(=O)N2CCCCC2)o1	n	n	n	n	45µM
CCCOc1ccc(C2c3c(oc4ccccc4c3=O)C(=O)N2CCCN2CCOCC2)cc1 (centres undefined)	n	n	n	n	35µM
CC(C)(S)[C@@H](N)C(=O)O	12.6µM	n	n[18.4 µM]	n	n
O=C(CSc1ccccc1F)NCCN1C(=O)CSC1=O	x	n	n	x	x
COc1ccc(C2=CC3=C(Br)C(=O)C(C)(OC(=O)C4CCCC4)C(=O)C3=CO2)cc1 (centres undefined)	n	n	u	n	7.1µM
COC(=O)C1=C(C)N(c2cc(C)cc(C)c2)/C(=C/c2ccco2)C1=O	n	n	n	n	u
CCOC(=O)Cc1csc(NC(=O)Nc2ccc(Cl)cc2)n1	n	n	n	n	n
O=C(c1coc(=O)c(Br)c1)N1CCCc2ccccc21	u	n	n	u	22µM
O=C(Nc1cccc(NC(=O)c2cccs2)c1)c1ccc(Br)o1	n	25µM	n	n	n
O=c1[nH]c(=S)n(-c2ccc(Br)cc2)c2ncccc12	x	x	n	x	x
COn1c(C)c(C)c2c3nonc3ccc21	u	n	u	n	20µM
COc1ccc(C2(CNC(=O)c3cc(OC)c(OC)c(OC)c3)CCCC2)cc1OC	x	x	n	x	x
CCOc1ccc(C2c3c(oc4ccccc4c3=O)C(=O)N2CCCN2CCOCC2)cc1 (centres undefined)	n	n	n	u	35µM
CC1(C)Cc2nc3sc4c(SCC(=O)NCc5ccccc5)ncnc4c3cc2CO1	n	n	n[3.69 µM]	n	n
SMILES	FBPA Giardia inh	AmpC no deterg	RE007 growth inh	AmpC inh detg	Sm TGR inh
Cc1ccc(S(=O)c2snnc2C)cc1 (centres undefined)	n	n	n	u	n
COC(=O)C1=C(C)N(c2ccc(OC)c(OC)c2)C(=O)/C1=C\c1ccco1	n	n	n	n	15.8µM
O=[N+]([O-])c1ccc(O)c2ncccc12	19.9µM	n	n	n	u
O=C(CCSc1nc(-c2ccco2)cc(C(F)(F)F)n1)NCc1ccccn1	n	n	n	n	28µM
COc1ccc(S(=O)(=O)N2Cc3ccccc3CC2C(=O)Nc2ccc(O)cc2)cc1OC (centres undefined)	n	0.708µM	n	u	n
COc1nc(-c2ccccc2)nc(C)c1CC(=O)O	n	n	n	n	n
CC(C)(C)c1ccc(CC(=O)N2CCC2(C)C(=O)NS(=O)(=O)c2cccc(Cl)c2)cc1 (centres undefined)	x	x	n	x	x
O=C(NC(=S)NCc1ccccc1)c1ccc2c(c1)OCO2	n	n	n	u	40µM
CCOc1cc(N2CCOCC2)c(OCC)cc1NC(=O)c1ccc(F)c(S(=O)(=O)N2CCOCC2)c1	x	n	n	n	n
O=c1c2ccccc2nc2n1CC/C2=C/N1CCN(c2cccc(C(F)(F)F)c2)CC1	u	n	n	n	31.6µM
COC(=O)C1CN(C(=O)COc2ccc(Cl)cc2C)c2ccccc2O1 (centres undefined)	n	n	n	n	n
COc1cc(CCC(=O)OCC(=O)Nc2c(Cl)cccc2Cl)cc(OC)c1OC	n	n	n	n	n
CCCOc1ccc(C(=O)CCNc2ccc(C)c(Cl)c2)cc1	n	n	n	u	n
CC(=O)Nc1ccc(N2Cc3ccccc3C2)cc1	n	n	n	u	13µM
Cc1cccc(OCc2nc(C#N)c(NCCN(C)C)o2)c1	n	2.2µM	n	n	n
COc1ccc(C(CCN2CCCCC2)c2c(O)cc(OC)cc2OC)cc1 (centres undefined)	u	n	n	n	40µM
COc1ccccc1-c1nccc(-n2ccnc2)n1	n	x	x	x	x
O=C(c1ccco1)N(Cc1ccc(Cl)cc1)Cc1ccco1	x	n	n	n	n
CCOc1ccccc1-c1nnc(SCc2ccc(Cl)cc2)o1	x	x	x	n	n
CCCCn1c(SCC(=O)c2ccc(O)c(O)c2)nc2ccsc2c1=O	u	n	n	n	n
Cc1ccc(S(=O)(=O)NCC(c2ccco2)S(=O)(=O)c2ccccc2)cc1 (centres undefined)	x	n	n	u	0.4µM
COc1ccc(CNC(=S)Nc2ccccc2Cl)cc1	u	n	n	n	39.8µM
Cc1ccc(S(=O)(=O)N(C)C)cc1NC(=S)N(CCC#N)Cc1cccnc1	n	n	n	n	n
CCN1C(=O)N/C(=C/c2ccc(Sc3ccc(C)cc3)o2)C1=O	x	n	n	n	u
c1coc(-c2nnc(-c3ccco3)nn2)c1	x	n	14µM	n	4µM
SMILES	FBPA Giardia inh	AmpC no deterg	RE007 growth inh	AmpC inh detg	Sm TGR inh
CC1(C)OC(=O)C(=CNc2cccc(O)c2)C(=O)O1	n	n	n	n	u
CC(C)(C)C1=CC(=O)C(=O)C(C(C)(C)C)=C1	7.06µM	n	n	n	20µM
Cc1ccc(N2CC(C(=O)Nc3nnc(SCC(=O)NCC4CCCO4)s3)CC2=O)cc1 (centres undefined)	n	n	n	u	n
CCOc1ccc(C2C(C(=O)c3ccc(C)o3)=C(O)C(=O)N2CCCN(CC)CC)cc1 (centres undefined)	n	n	n	n	35µM
CCC(=O)Nc1nnc(S(=O)(=O)N(C)Cc2ccco2)s1	x	n	n	n	35µM
CCOC(=O)C1=C(C)N(c2ccccc2)C(=O)/C1=C\c1ccc(O)c(OC)c1	17.7µM	n	n	n	3.16µM
CC(=O)Nc1cccc(NC(=O)C(=O)NCC(c2ccco2)N2CCc3ccccc32)c1 (centres undefined)	x	n	n	n	n
COc1ccc(/C(O)=C2/C(=O)C(=O)N(CCCN(C)C)C2c2ccc(Cl)cc2)cc1OC (centres undefined)	x	x	n	x	x
Cn1c(=O)c(C(=O)COC(=O)c2cc(-c3ccco3)nc3ccccc23)c(N)n(Cc2ccccc2)c1=O	n	n	x	n	3.16µM

Screening data deposited in PubChem by National Center for Advancing Translational Sciences (NCATS).
